Bioassay records from PubChem BioAssay.
Pf Dd2 growth: Plasmodium falciparum Dd2 growth inhibition | Potency, µM (highest dose often 28.9 µM), inactives show top-dose activity, negative = inhibition, most hits filed as inhibitors | P. falciparum Dd2 growth, SYBR Green, 72 h | hit rate 4.3% among 120,000 | AID 1347417; active means well fitted inhibition curve with a large enough effect;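 further: plate controls were DMSO vehicle for no effect and reference drug for full effect; nearly all actives have a fitted effect of over 65% in size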
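Infected erythrocytes (Dd2, 0.3% parasitemia, 2.5% hematocrit final) are added to compound in RPMI-1640/Albumax II medium, grown 72 h at 37C in low oxygen, then lysed with saponin/Triton-X containing SYBR Green and read by fluorescence.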
* = called active by the depositor; i = inactive; [ ] = remark or other dose. Only a selection was taken, and hits are over-represented in it overall. Potency means the concentration at half of the fitted maximal effect.

SMILES	Pf Dd2 growth
COc1ccccc1NC(=O)c1sc2nc(C)c(C(=O)Nc3ccc(C)cc3C)c(-c3ccccc3Cl)c2c1N	5.6µM*
COCCC(=O)N1CC(c2nnc(-c3ccc(C)cc3)o2)C2(CCOCC2)C1 (stereo not given)	16%
CCc1ccc(CN2CCC(C(=O)Nc3ccc(Oc4cccnc4)cc3)CC2)o1	11µM*
C=CCN1CCC2(CCC1=O)CN(c1ccc(C#N)cn1)CCN2C (stereo not given)	-1%
O=C(O)C[C@@H]1CCN(C(=O)C(=O)O)C[C@@H]1CC1=NCCc2ccccc21	36%[44.1 µM]
O=C(NCCc1cccs1)c1ccc(Cn2c(SCc3ccccc3)nc3cccnc32)cc1	11µM*
CCn1c(-c2ccc(S(=O)(=O)N3CCOCC3)cc2)csc1=Nc1ccc(C)c(Cl)c1	-20%
O=C1CC(c2ccccc2)N(C(=O)CNC(=O)c2cc(CN3CCOCC3)on2)CCCCCN1 (stereo not given)	4%
Cc1c(CNC2CCCCC2)c(C(=O)O)c(C)n1Cc1ccc(Cl)cc1	-25%
CNC(=O)[C@@H]1CN(Cc2ccccc2C(F)(F)F)C[C@H]1CO	i
CCN(CC)CCCNC(=O)c1ccc2c(c1)N(Cc1c(F)cccc1Cl)C(=O)c1ccccc1S2	0.45µM*
COCC(=O)NC1CCC12CCN(S(=O)(=O)C(C)C)CC2 (stereo not given)	-23%
COCCCNC(=O)N1CCCCCCNC(=O)[C@@H]2CCCC[C@@H]21	-10%
CCNC(=O)N1CCC(c2noc(COc3ccc(C)cc3)n2)CC1	10µM*
CN1C(=O)CC(C(=O)O)C12CCN(Cc1ncccn1)CC2 (stereo not given)	-6%
CCOc1ccc(NC(=O)N2CCc3cc(OC)c(OC)cc3C2CNC(=O)NC(C)C)cc1 (stereo not given)	-3%
CC(C)CN1C(=O)c2cccn2CC1C(=O)NCc1ccc(Cl)cc1 (stereo not given)	32%
COc1ccc(Cl)c2sc(NC(=O)c3ccc(S(=O)(=O)N4CCCC4)cc3)nc12	2%
COc1ccc(CNC(=O)N2CC(N(C3CCOCC3)S(C)(=O)=O)C2)cc1	-23%
COc1ccc(Cn2ccc3nc(C)c(C(=O)N4CCN(c5ccc(F)cc5)CC4)cc3c2=O)cc1	-4%
O=C(Nc1ccc(F)cc1F)c1cc2ccc3cccnc3c2[nH]1	25%
NC(=O)[C@H](CC1CCCCC1)NC(=O)[C@H]1CN(C(=O)C2CCNCC2)CCN1C(=O)NC1CCCCC1	-22%
CCC(CC)N1C[C@@H](CO)[C@H](c2nc(CCOC)no2)C1	18%
CN1CC(=O)N(c2ccc(Cl)cc2)Cc2c(NC3CCNCC3)ncnc21	3%
CC(C)CNC(=O)C1Cn2cccc2C(=O)N1Cc1cccnc1 (stereo not given)	7.9µM*
SMILES	Pf Dd2 growth
COc1cccc(CN2C(=O)C3(SCC(=O)N3c3ccc(C(C)C)cc3)c3ccccc32)c1 (stereo not given)	-22%
CN(Cc1ccccc1)C(=O)[C@H]1O[C@H](CCN2CCN(c3ccccc3)CC2)CC[C@@H]1O	4.5µM*
C[S+](=O)([O-])NCCn1ccc2cc(OC3CCN(c4ncccn4)CC3)cnc21	i
CCN(CC)C(=O)N1CCC(Oc2ccc(-c3noc(COC)n3)cc2)C1 (stereo not given)	13%[5.79 µM]
O=C(C1CN(S(=O)(=O)c2cccs2)CC12CCCCC2)N1CCCC1 (stereo not given)	i
CN1CCC(Cc2nc(CC3C=CS(=O)(=O)C3)n(CCO)n2)CC1 (stereo not given)	-11%
COc1ccc(CN2CC[C@H](c3nc4ccc(C)cc4[nH]3)C2)cc1	i
COc1cc2c(cc1Oc1ccccc1)NC(=O)C21CCN(C(=O)c2cccc(O)c2)CC1	i
CNCc1ccccc1OC	1%[44.1 µM]
CCS(=O)(=O)c1ncc(Cl)c(C(=O)N(Cc2ccccc2)Cc2ccco2)n1	10%
Cc1ccc(NC(=O)c2ccc(N(Cc3ccccc3)S(C)(=O)=O)cc2)cc1	6.3µM*
COc1ccc(-c2noc([C@@H]3CCCN3C(=O)c3cccc(C)c3)n2)cc1OC	i
CC(=O)Nc1ccc(C2OC(=O)N(Cc3cccc(F)c3)C2C(=O)NCC2CCCO2)cc1 (stereo not given)	i
COc1ccc(C(=O)NCCSc2c(C)[nH]c3ccccc23)cc1	-3%
COc1ccc(NC(=O)Cn2c(-c3ccc(F)cc3)nc(C)cc2=O)c(OC)c1	i
NC(=O)c1ccc(CC2CCN(C(=O)C3CC=CC3)CC2)cc1	-14%
COc1ccc(O[C@H]2COCCN(C(=O)c3cccc(F)c3)C2)cc1	-6%[44.1 µM]
Cc1ccc(C(=O)Nc2ccc(-c3nnc4n3CCCC4)cc2)s1	5.6µM*
O=C(Cc1ccc(F)cc1)Nc1ccc2ncnc(N3CCCCC3)c2c1	-6%
Cc1ccc(-n2c(/C=C\c3ccc(F)cc3)nc3ccccc3c2=O)cc1Cl	i
Cc1ccc(-c2ccc3nnc(CNC(=O)CSc4ccncc4)n3n2)cc1	-7%
Cc1noc2ncnc(N3CCCC(C(=O)NCCC(C)C)C3)c12 (stereo not given)	-15%
Cc1ccc(CN2C(=O)COC[C@H]2C(=O)NCc2ccco2)cc1	49%
Cc1ccccc1S(=O)(=O)N1CCn2c(n[nH]c2=O)C1	-10%
O=C1NCc2ccccc2CC12CCN(Cc1ccc(Oc3ccccc3)cc1)C2 (stereo not given)	11µM*
SMILES	Pf Dd2 growth
FC(F)(F)Oc1ccc(CNC2(Cc3cc(CN4CCOCC4)on3)COC2)cc1	24%[44.1 µM]
CC1(C(=O)O)CCN(C(=O)c2ccc3c(c2)OCO3)CC1	-8%
Oc1ccccc1CN1CCNc2cnc(OCc3cccnc3)cc2C1	i
CS(=O)(=O)N1CC2(CCN(C3COC3)C2)Cc2ccccc21 (stereo not given)	i
COc1ccc(C)cc1C(=O)NC1CC(c2nnc(CN(C)C)n2C)C1 (stereo not given)	-3%
CCOc1ccc(CCNC(=O)Cn2cccc2-c2nc(-c3ccccc3)no2)cc1OCC	3%
CCC(C)NC(=O)C(NC(=O)c1cccs1)C1CCN(C(=O)c2ccccc2F)CC1 (stereo not given)	-10%
CC(C)NC(=O)N(C1CC1)C1CCOC2(CCN(C(=O)Nc3ccccc3F)CC2)C1 (stereo not given)	-6%
O=C(Nc1ccc2cn[nH]c2c1)c1ccc2c(c1)OCCN(c1ccccc1)C2	11µM*
Cc1ccc(C2Cn3nnc(C(=O)NCc4ccc(F)cc4)c3CO2)cc1 (stereo not given)	i
Cc1cc(C)n(CCC(=O)N2CCCC(c3nnnn3C)C2)n1 (stereo not given)	-12%
COc1cc(C(=O)N2CCCN(c3cc(-c4ccc(C)c(C)c4)[nH]n3)CC2)cc(OC)c1OC	-7%
Cc1ccc(C(=O)N[C@H]2CO[C@H]3[C@@H]2OC[C@@H]3Nc2nccc(C(C)(C)C)n2)cc1	11µM*
O=C(C[C@@H]1C[C@H]2O[C@H](CNCc3cnccc3C(F)(F)F)[C@@H](O)[C@H]2O1)N1CCOCC1	19%
COc1cccc(N2CCN(C(=O)c3cccn3-c3nnc(N4CCCCC4)s3)CC2)c1	i
O=C(CCCc1ccccc1)N[C@@H]1CN(c2ccncn2)C[C@H]1CO	22%
Cc1nc2ccccc2n1CCc1nc2c3ccccc3nc(SCC(=O)Nc3ccc(C(C)C)cc3)n2n1	8.9µM*
COCCNC(=O)CCc1c(C)nn(-c2ccccc2)c1Oc1ccc(F)cc1F	i
COc1ccc(C(=O)N2CCC3(CC2)CCC(O)(CN(C)C)CC3)cc1	-20%
CN1CCN(c2nc3c(S(=O)(=O)c4ccccc4)nnn3c3ccsc23)CC1	11%
